HTR5A inv ag – inverse agonist of human HTR5A in OPRM1-OPRD1 counter-screen; P47898; HTR5A cell line, luminescence, inverse agonism; hit rate 0.083% among 340,000; inhibition, % at 9.3 µM; in the data active = inhibition mostly above about 23%, no sharp cut-off; inactive = mostly below about 18%;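 note: 0% = cells with DMSO and 100% = no-cell wells with DMSO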
Target sequence (P47898 whole entry, looked up): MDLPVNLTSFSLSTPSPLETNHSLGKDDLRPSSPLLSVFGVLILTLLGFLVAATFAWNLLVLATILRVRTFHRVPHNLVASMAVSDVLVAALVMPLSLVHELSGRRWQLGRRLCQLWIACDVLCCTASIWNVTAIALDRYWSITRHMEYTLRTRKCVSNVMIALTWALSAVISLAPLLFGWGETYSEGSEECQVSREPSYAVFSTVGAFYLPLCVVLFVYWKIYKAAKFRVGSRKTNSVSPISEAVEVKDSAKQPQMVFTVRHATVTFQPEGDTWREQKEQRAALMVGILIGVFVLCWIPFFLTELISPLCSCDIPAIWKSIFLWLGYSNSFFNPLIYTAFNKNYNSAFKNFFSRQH
MOR-DOR inv ag – inverse agonists of human mu-delta opioid receptor heterodimerization. hit rate 0.21% among 340,000. cell-based MOR-DOR heterodimer luminescence, inverse agonism. inhibition, % at 9.3 µM. AID 504357; in the data active = inhibition above about 22%, passing the limit was not always enough;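 note: 0% = cells with DMSO and 100% = wells without cells with DMSO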
MOR-DOR ag – OPRM1-OPRD1 heterodimerization agonism; cells, luminescence; activation, % at 9.3 µM; hit rate 0.3% among 340,000; AID 504326;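 note: 0% = vehicle-treated cells and 100% = reference agonist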
HTR5A ag ctr – activates human HTR5A in OPRM1-OPRD1 agonist counter-screen; P47898; HTR5A agonist assay, luminescence, cell-based; activation, % at 9.3 µM; hit rate 0.61% among 340,000; in the data active = activation mostly above about 9.5%, no sharp cut-off; inactive = mostly below about 7.6%;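 note: 0% = cells with vehicle only and 100% = reference agonist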
beta cell repl – inducers of beta-cell replication in MIN6 cells; MIN6 cells proliferation, ATPlite luminescence, 48 h; cells starved in 0.2% serum; 100% = growth in 10% serum; proliferation, % at 10 µM; hit rate 0.29% among 330,000;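 active = compounds whose signal lies at least 3.5 SD above the mean of all wells on their plate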;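 note: 0% = DMSO-treated cells in low-serum medium and 100% = 10% serum control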
pCIP destab – p/CIP protein destabilization. Q05BA5. hit rate 0.01% among 290,000. F442A p/CIP-EGFP cells, EGFP fluorescence, 16 h. decrease of EGFP signal, % at 10 µM;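 active = EGFP signal decrease of at least 30% at 10 µM or well 3 SD below plate mean, unless failing retest; inactive = the rest, including hits failing retest or dose response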
OPRM1-D1 ag cf – OPRM1-OPRD1 heterodimer agonism, confirmation | shares compounds with MOR-DOR ag | cells, MOR-DOR heterodimerization, luminescence complementation | activation, % at 9.3 µM | hit rate 45% among 830 | AID 504904;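 note: 0% = vehicle-treated cells and 100% = reference agonist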
HTR5A ag counter – activates human HTR5A in OPRM1-OPRD1 agonist counter-screen; shares compounds with MOR-DOR ag; HTR5A agonist counterscreen, cell luminescence; AID 504905; hit rate 8% among 830; activation, % at 9.3 µM; in the data active = activation above about 17%;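 note: 0% = vehicle-treated cells and 100% = reference agonist response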
* marks the source's active call; other numbers are inactive results; i = inactive; / = no result given. Most compounds without a hit are left out; they make up all but 1.4% or so of the library. Cut-off read from the data, not from the text of the source, unless noted: active = activation above about 18%; inactive = the rest.

SMILES	HTR5A inv ag	MOR-DOR inv ag	MOR-DOR ag	HTR5A ag ctr	beta cell repl	pCIP destab	OPRM1-D1 ag cf	HTR5A ag counter
O=C(CCS(=O)(=O)c1ccc(F)cc1)Nc1nc(-c2ccncc2)cs1	-15.1	1.6	-0.3	-0.8	-3.8	-12.7	/	/
Cc1cc(C(=O)NCC(c2ccco2)N(C)C)ccc1[N+](=O)[O-] (stereo unspecified)	-5.3	-214.4	34.4*	2.3	0.0	-4.8	25.6*	2.2
CC(C)C(NC(=O)c1c(F)cccc1F)C(=O)N1CCN(c2ncccn2)CC1 (stereo unspecified)	9.4	17.6	-4.7	3.0	-3.2	/	/	/
CC(C)n1ncc2c(C(=O)Nc3cccc(C#N)c3)cc(C3CC3)nc21	-38.5	i	184.3*	13.9	-4.9	/	215.9*	5.2
CCOC(=O)c1cc(-c2ccccc2)nc2c(O)cccc12	8.0	-16.9	3.9	-2.1	/	/	/	/
COc1ccc(C(CNC(=O)CCOc2ccccc2)N(C)C)cc1 (stereo unspecified)	6.8	-159.8	31.7*	-4.5	0.4	-0.2	360.9*	3.1
N#C/C(=C(/O)C(Cl)(Cl)Cl)c1nc2ccccc2[nH]1	0.7	-108.0	21.2*	-0.2	-2.3	-17.2	10.2	6.0
CCC(c1ccccc1)C(CC)c1cc(O)c(O)c(O)c1 (stereo unspecified)	-3.6	-95.3	18.1*	1.0	/	/	-1.4	-1.9
N=c1n(Cc2ccc(Cl)cc2)c2ccccc2n1CC(O)COc1ccccc1 (stereo unspecified)	-40.7	i	94.1*	14.3*	-5.7	18.8	-1.8	0.2
CC1CN(C)C(C)c2c1oc1ccc(N)cc21 (stereo unspecified)	-12.1	-373.2	71.7*	-3.4	-1.6	-10.7	58.4*	4.0
Cc1ccc(OCCC(=O)OCC(=O)Nc2ccc3c(c2)OCCO3)cc1	15.0	2.8	-0.4	-5.8	2.3	/	/	/
OC(c1cc(C(F)(F)F)nc2c(Cl)cc(Cl)cc12)C1CCCCN1 (stereo unspecified)	-41.6	-139.5	31.3*	11.6*	-6.9	5.4	1.2	3.1
O=C(NCc1ccccc1C(F)(F)F)c1cccc2c1C(=O)c1ccc(N3CCCCC3)cc1S2(=O)=O	-2.1	13.4	-2.9	0.6	-2.4	/	/	/
NC(=O)c1ncn([C@@H]2O[C@H](CNCc3cccc(OC4CCCC4)c3)[C@@H](O)[C@H]2O)n1	-9.5	18.0	-3.9	2.5	/	/	/	/
CN(C)C(CNC(=O)C1CCN(C(=O)/C=C/c2ccccc2)CC1)c1ccccc1 (stereo unspecified)	14.5	-164.7	20.0*	-0.4	0.2	-7.1	17.7	1.6
O=C1CCN(Cc2ccccc2)C(=S)N1	-28.2	16.1	-3.7	7.3	/	/	/	/
CCOC(=O)c1c(C)[nH]c(C)c1C(=O)COC(=O)c1c(OC)cccc1OC	0.8	7.6	-1.5	-0.3	2.1	-12.1	/	/
c1ccc(-c2nnc(N3CCN(c4ccccn4)CC3)c3ccccc23)cc1	-0.7	0.9	-0.1	0.2	-2.5	-8.3	/	/
CCN1CCN(C2=C(NS(=O)(=O)c3ccc(NC(C)=O)cc3)C(=O)c3ccccc3C2=O)CC1	0.6	2.6	-0.5	-0.1	-3.8	-0.6	/	/
COc1ccc(C(CNC(=O)C2COc3ccccc3O2)N2CCCC2)cc1 (stereo unspecified)	22.9	8.5	-2.0	-9.3	1.2	/	/	/
CC(C)(C)C(=O)N1CCC(O)(CS(=O)(=O)Cc2ccccc2)CC1	6.8	12.3	-2.7	2.4	0.6	4.5	/	/
COC(=O)c1ccc(C(=S)NCC2(N(C)C)CCCCC2)cc1	-16.0	-199.1	37.3*	5.7	0.7	-1.3	3.4	70.0*
CCOC(=O)c1c(NC(=O)COC(=O)CCOc2cc(C)ccc2C)sc(C(=O)N(C)C)c1C	-6.0	11.8	-3.2	0.3	/	/	/	/
CN(C)C(CNC(=O)CCc1nc2ccccc2s1)c1ccccc1 (stereo unspecified)	-13.5	-266.8	33.1*	4.5	1.6	2.4	0.4	0.3
N#Cc1cc(Cl)c(NCC2CCCO2)cc1C#N (stereo unspecified)	-6.6	8.9	-1.9	1.8	1.3	2.3	/	/
SMILES	HTR5A inv ag	MOR-DOR inv ag	MOR-DOR ag	HTR5A ag ctr	beta cell repl	pCIP destab	OPRM1-D1 ag cf	HTR5A ag counter
COc1ccc(C(CNC(=O)Cc2cccs2)N(C)C)cc1 (stereo unspecified)	-2.8	i	84.8*	-0.5	-2.2	-3.0	-4.8	-4.2
CC(C)c1ccccc1NC(=O)c1cccc(NC(=O)c2ccccc2)c1	7.7	-293.5	48.5*	-0.6	-1.9	-7.0	8.2	4.2
N#CCC(=O)N/N=C/c1cn(Cc2ccc(Cl)cc2Cl)c2ccccc12	-6.2	-103.4	20.4*	5.1	-2.3	-7.5	1.9	8.8
Cc1ccc(OCCSCc2nnc(NC(=O)Nc3cccc(Cl)c3)s2)cc1	-16.7	-100.2	19.3*	4.6	-5.7	-0.1	-1.7	0.4
CN(C)C(CNC(=O)c1ccc(Br)cc1)c1ccco1 (stereo unspecified)	-5.8	-206.3	43.2*	1.6	-1.5	1.7	36.6*	-2.3
CN(C)C(CNC(=O)c1cc2ccccc2oc1=O)c1ccccc1 (stereo unspecified)	-2.4	-255.1	31.1*	1.5	0.1	-2.1	133.2*	-3.5
C=C[C@@H]1c2ccccc2N(S(=O)(=O)c2ccc(C)cc2)[C@H](c2ccc(C(=O)OC)cc2)C1(C#N)C#N	-6.8	11.5	-2.5	3.8	-5.2	/	/	/
CC(=O)Nc1cccc(C(=O)OCC(=O)N(c2ccccc2)C2CCS(=O)(=O)C2)c1 (stereo unspecified)	-5.1	17.8	-3.4	2.1	1.1	/	/	/
O=[N+]([O-])c1ccc(SNc2ccccc2)c([N+](=O)[O-])c1	-15.0	-102.1	19.8*	3.8	/	/	12.6	6.0
O=C(Nc1ccc(Cl)cc1)N(CCCN1CCOCC1)Cc1cccs1	-17.0	-24.2	4.1	5.8	-1.9	5.7	/	/
Cc1ccc(-c2nn(-c3cccc(F)c3)cc2CNCc2cccnc2)o1	-5.6	-132.7	26.1*	2.0	-0.4	8.9	0.3	2.9
Cc1cccc(-n2nc(C(=O)c3ccco3)cc(-c3nc4ccccc4[nH]3)c2=N)c1	2.7	-221.5	31.1*	-1.0	-6.1	-11.6	0.8	0.2
COc1ccc(C(C(=O)NC2CCCCC2)N(C(=O)Cc2c[nH]c3ccccc23)c2ccc(NC(C)=O)cc2)cc1OC (stereo unspecified)	-7.7	-114.5	26.3*	2.8	-0.4	-4.1	83.1*	-1.9
O=S(=O)(N/N=C/c1ccccc1F)c1ccccc1	-1.3	22.8	-4.5	0.5	-2.0	5.9	/	/
CN(C)S(=O)(=O)c1ccc(-c2csc(N/N=C/c3ccc(O)cc3)n2)cc1	-30.0	-201.2	37.8*	11.0	-6.0	-5.7	157.2*	3.5
